Source: PubChem BioAssay
Activity calls are given as the source filed them.

What was measured:
[1] = binders of probe aFSTL3 on microarray, primary screen, stem cell growth factor project, biochemical, small-molecule microarray, fluorescence 635/667 (AID 1064); details: higher = more signal;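 further: measures binding of the biotinylated anti-FSTL3 antibody to printed compounds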
[2] = binders from COS7 lysate, DM2A8 probe, primary screen, torsin A project, cell lysate, small-molecule microarray, fluorescence 635/667 (AID 1065); details: higher = more signal, COS7 lysate expressing mutant human TOR1A
[3] = binders of probe aFGF2 on microarray, primary screen, stem cell growth factor project, biochemical, small-molecule microarray, fluorescence 635/667 (AID 1067); details: higher = more signal;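 further: measures binding of biotinylated aFGF2 protein to printed compounds on slides; z-score merges feature fluorescence and signal-to-noise across triplicate slides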
[4] = binders of probe aFGF10 on microarray, primary screen, stem cell growth factor project, biochemical, small-molecule microarray, fluorescence 635/667 (AID 1071); details: higher = more signal;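 further: score merges 667 nm spot intensity and signal to noise from triplicate slides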
[5] = molecular target: Neurogenic locus notch homolog protein 2 (Homo sapiens) (UniProt Q04721); assay: Notch2 binders on small-molecule microarrays, primary screen, biochemical, small-molecule microarray, 635 nm fluorescence, stem cell growth factors (AID 1073); details: Notch2 binding, higher = more signal
[6] = molecular target: Pro-neuregulin-1, membrane-bound isoform (Homo sapiens) (UniProt Q02297); assay: NRG1 binders on small-molecule microarrays, primary screen, psychiatric disease protein project, biochemical, small-molecule microarray, fluorescence 635/667 (AID 1075); details: NRG1 binding, 635 nm fluorescence, higher = more signal;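 further: score combines 667 nm spot fluorescence with signal to noise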
[7] = system: Neuregulin-1 EGF-like domain; assay: binders of neuregulin-1 EGF-like domain, primary screen, biochemical, small-molecule microarray, 635 nm fluorescence (AID 1081); details: small-molecule microarray binding, higher = more signal;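 further: binding of the protein to compounds printed on small-molecule microarray slides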
[8] = FRG1 promoter luciferase signal modulators, primary screen, FRG1 inhibition for FSHD, cell-based, C2C12 myotubes, firefly/Renilla luciferase, luminescence (AID 1084); details: higher = more signal, called active from +8 up or from −8 down
[9] = binders of probe aFST on microarray, primary screen, stem cell growth factor project, biochemical, small-molecule microarray, fluorescence 635/667 (AID 1086); details: higher = more signal;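 further: score merges 667 nm fluorescence with signal-to-noise of each printed compound spot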
[10] = binders of probe aHhip on microarray, primary screen, stem cell growth factor project, biochemical, small-molecule microarray, fluorescence 635/667 (AID 1087); details: higher = more signal;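 further: score merges spot fluorescence at 667nm with spot signal to noise ratio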

Sequence of Pro-neuregulin-1, membrane-bound isoform (Homo sapiens) (Q02297 whole entry, looked up, the tested form may be a part, canonical isoform): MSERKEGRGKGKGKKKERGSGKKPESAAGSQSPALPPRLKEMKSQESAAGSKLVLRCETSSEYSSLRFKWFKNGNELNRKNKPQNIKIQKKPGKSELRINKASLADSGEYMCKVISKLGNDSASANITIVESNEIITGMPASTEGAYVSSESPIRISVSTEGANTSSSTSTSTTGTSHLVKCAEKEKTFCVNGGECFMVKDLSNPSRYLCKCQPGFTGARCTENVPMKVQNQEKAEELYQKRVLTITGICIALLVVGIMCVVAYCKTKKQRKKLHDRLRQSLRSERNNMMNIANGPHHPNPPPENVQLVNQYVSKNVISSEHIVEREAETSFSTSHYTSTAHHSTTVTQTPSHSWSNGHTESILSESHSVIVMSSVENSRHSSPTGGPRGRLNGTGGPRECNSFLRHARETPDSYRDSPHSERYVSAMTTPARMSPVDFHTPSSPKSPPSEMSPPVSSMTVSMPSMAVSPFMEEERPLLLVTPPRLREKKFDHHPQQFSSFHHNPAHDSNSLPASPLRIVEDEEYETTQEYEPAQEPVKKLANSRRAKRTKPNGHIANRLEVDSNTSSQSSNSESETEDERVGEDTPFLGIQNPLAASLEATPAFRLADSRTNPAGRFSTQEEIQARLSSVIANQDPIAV
Sequence of Neurogenic locus notch homolog protein 2 (Homo sapiens) (Q04721 whole entry, looked up, canonical isoform): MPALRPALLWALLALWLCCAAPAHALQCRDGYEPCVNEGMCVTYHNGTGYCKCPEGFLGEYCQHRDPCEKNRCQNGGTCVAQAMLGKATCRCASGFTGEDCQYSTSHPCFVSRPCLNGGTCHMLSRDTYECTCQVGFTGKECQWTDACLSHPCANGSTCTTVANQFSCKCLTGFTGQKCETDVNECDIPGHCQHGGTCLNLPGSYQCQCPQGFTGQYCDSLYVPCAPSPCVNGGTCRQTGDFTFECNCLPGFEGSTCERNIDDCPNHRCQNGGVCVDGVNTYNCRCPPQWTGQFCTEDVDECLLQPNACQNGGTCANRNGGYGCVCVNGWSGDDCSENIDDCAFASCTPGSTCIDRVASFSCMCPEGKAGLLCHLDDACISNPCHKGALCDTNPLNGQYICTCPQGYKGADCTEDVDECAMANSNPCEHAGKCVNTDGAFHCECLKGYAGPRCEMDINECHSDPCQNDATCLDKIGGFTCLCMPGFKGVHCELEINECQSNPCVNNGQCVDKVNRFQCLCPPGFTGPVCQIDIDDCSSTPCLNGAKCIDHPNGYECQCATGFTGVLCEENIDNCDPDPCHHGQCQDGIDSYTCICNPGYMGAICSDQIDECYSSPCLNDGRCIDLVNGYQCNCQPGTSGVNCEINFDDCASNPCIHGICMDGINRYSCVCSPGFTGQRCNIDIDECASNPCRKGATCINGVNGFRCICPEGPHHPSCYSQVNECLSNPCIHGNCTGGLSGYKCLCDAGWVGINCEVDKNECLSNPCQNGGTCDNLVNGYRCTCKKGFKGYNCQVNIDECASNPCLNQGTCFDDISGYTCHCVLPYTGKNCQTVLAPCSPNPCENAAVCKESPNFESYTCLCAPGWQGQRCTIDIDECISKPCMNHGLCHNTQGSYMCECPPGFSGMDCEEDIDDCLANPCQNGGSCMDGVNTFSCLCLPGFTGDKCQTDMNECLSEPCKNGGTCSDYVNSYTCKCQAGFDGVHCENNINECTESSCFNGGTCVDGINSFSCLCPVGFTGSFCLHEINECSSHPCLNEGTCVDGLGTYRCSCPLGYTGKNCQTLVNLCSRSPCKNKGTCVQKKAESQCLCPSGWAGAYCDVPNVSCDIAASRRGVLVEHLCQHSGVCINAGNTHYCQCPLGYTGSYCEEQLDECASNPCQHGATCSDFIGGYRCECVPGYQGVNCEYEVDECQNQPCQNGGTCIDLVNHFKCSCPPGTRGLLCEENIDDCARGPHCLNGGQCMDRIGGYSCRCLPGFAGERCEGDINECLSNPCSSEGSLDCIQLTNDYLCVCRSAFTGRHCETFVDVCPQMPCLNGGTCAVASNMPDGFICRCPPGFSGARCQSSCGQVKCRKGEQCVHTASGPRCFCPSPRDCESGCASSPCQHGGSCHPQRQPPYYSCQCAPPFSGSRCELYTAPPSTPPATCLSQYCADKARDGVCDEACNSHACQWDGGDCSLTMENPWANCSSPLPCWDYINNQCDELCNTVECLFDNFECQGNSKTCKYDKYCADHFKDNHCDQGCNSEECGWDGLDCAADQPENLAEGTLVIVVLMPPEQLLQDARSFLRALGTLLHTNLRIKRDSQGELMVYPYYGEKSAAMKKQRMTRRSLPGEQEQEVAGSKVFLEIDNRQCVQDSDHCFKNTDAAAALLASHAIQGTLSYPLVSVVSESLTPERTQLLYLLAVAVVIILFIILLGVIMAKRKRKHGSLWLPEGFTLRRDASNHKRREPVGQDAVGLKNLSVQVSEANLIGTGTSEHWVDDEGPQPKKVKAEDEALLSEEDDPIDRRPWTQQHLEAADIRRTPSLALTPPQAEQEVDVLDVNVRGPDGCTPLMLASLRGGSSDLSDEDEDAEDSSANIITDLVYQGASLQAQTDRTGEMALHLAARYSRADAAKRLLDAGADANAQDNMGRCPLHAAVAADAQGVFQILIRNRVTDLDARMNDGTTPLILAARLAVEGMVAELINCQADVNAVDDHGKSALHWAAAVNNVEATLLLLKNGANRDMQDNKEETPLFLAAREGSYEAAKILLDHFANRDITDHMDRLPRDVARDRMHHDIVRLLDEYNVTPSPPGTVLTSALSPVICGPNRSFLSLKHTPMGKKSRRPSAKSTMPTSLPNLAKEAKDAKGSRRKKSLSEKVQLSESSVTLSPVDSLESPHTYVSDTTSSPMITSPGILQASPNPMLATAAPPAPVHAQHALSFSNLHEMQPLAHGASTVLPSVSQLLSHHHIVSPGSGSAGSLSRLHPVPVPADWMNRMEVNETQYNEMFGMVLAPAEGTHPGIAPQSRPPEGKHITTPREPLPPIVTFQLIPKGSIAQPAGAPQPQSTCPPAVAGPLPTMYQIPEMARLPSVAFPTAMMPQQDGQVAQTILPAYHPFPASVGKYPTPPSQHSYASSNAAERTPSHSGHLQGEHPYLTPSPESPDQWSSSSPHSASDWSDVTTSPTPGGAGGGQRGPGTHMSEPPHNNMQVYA

Structure (SMILES) | composite z-score [1] | composite z-score [2] | composite z-score [3] | composite z-score [4] | composite z-score [5] | composite z-score [6] | composite z-score [7] | z-score [8] | composite z-score [9] | composite z-score [10]
Cc1ccccc1C(O)C1C=CC2C(=O)N(C)C(=O)C2N1Nc1ccc([N+](=O)[O-])cc1[N+](=O)[O-] (stereo not given) | -0.0166 | 0.14 | 0.084 | 0.922 | 1.65 | 1.65 | 1.27 | 0.248 (inactive) | 1.59 | -0.0645
CC(C)C[C@H]1NC(=O)[C@H](C)NC(=O)[C@@]23C(=O)N[C@@H](Cc4ccccc4)C2[C@H](C)[C@@]2(C)O[C@H]2C3/C=C/C/C=C\CNC1=O (stereo not given in full) | -0.021 | 0.366 | -0.104 | -0.0496 | -0.465 | 0.0659 | 0.511 | 0.171 (inactive) | -0.521 | -0.54
COc1ccc([Si](C)(C)[C@H]2[C@H](CCn3cc(CCO)nn3)O[C@@]3(C(=O)N(Cc4cccc(N5C(=O)c6cccc7cccc5c67)c4)c4ccccc43)[C@@H]2C)cc1 | -0.201 | 0.603 | -0.105 | 0.906 | 0.45 | 0.772 | 0.862 | -3.54 (inactive) | 0.395 | 1.55
CN(C)C(=O)[C@@]1(CCC(=O)OC(C)(C)C)N=C(c2ccc(OCCCO)cc2)O[C@H]1c1ccccc1N=[N+]=[N-] | 0.294 | 1.45 | 0.0168 | 0.739 | 1.2 | 1.96 | 1.52 | 0.768 (inactive) | 1.79 | 0.245
O=C(O)[C@@]1(Cc2ccccc2)COC(c2ccc(OCCCO)cc2)=N1 | 0.805 | -0.24 | -0.0886 | -0.24 | -0.287 | 1.19 | 1.2 | 0.809 (inactive) | 0.519 | -0.0994
CC(C)CCC[C@@H](C)[C@H]1CC[C@@]2(C)C3=C(CC[C@]12C)[C@@]1(C)CC[C@H](OC(=O)C(C)(C)C)C(C)(C)C1CC3 (stereo not given in full) | -0.441 | 0.39 | -0.0609 | 0.298 | 0.575 | -0.036 | 0.307 | -0.987 (inactive) | 0.0166 | -0.0296
CO[C@H]1O[C@H](CO)[C@@H](OC(=O)c2ccc(Br)cc2)[C@@H]2OC(=O)[C@H](Cc3cccc(Br)c3)C/C=C/C[C@@H](Cc3cccc(Br)c3)C(=O)O[C@@H]12 | 0.174 | 0.665 | 0.0376 | 1.12 | 1.43 | 1.43 | 1.06 | 0.374 (inactive) | 0.551 | 0.319
C=C[C@@H](O)[C@H]1CC(c2ccccc2)=NO1 | -0.0317 | -0.1 | -0.0692 | -0.105 | -0.138 | -0.37 | -0.262 | 1.6 (inactive) | 0.266 | 0.172
C=C(COC)/C(=C/C[C@@H](OC(=O)c1ccncc1)c1cccc(OCCO)c1)c1cc(C(=O)OC)ccc1OC | -0.278 | 0.525 | -0.0428 | 1.06 | 0.426 | -0.142 | 1.38 | -3.79 (inactive) | -0.0671 | -0.156
O=C1O[C@H](c2ccccc2)[C@H](c2ccccc2)N2[C@H]1[C@@H](C(=O)N1CCN(c3ncccn3)CC1)[C@]1(C(=O)Nc3ccc(C#CCCO)cc31)[C@H]2c1ccccc1OCCO | -0.301 | 0.851 | 0.0002 | 0.931 | 1.33 | 1.64 | 0.965 | -0.363 (inactive) | 0.312 | 0.0219
CN1C(=O)C2C=CC(C(O)COCc3ccccc3)N(Nc3ccccc3)C2C1=O (stereo not given) | -0.121 | 0.165 | 0.308 | 0.389 | 1.33 | 0.374 | 1 | 0.146 (inactive) | 0.486 | -0.166
COCCOC(=O)N1C(=O)[C@@]2(c3cc(C#Cc4ccc(OC)cc4)ccc31)[C@H](c1ccc(OCCO)cc1)N1[C@H](c3ccccc3)[C@H](c3ccccc3)OC(=O)[C@H]1[C@@H]2C(N)=O | 0.261 | 1.24 | -0.0128 | 0.646 | 1.46 | 1.25 | 1.26 | 1.06 (inactive) | 0.851 | 0.0972
C=CCC(OC(C)=O)[C@@H]1[C@@H](N(Cc2ccc(-c3ccccc3)cc2)C(=O)Cc2ccc(OC)cc2)c2cc(OCCCO)ccc2N1C(=O)c1ccc(-c2ccccc2)cc1 (stereo not given in full) | -0.0141 | 0.253 | -0.0158 | -0.0965 | -0.137 | 0.275 | 0.0056 | -1.24 (inactive) | 0.0321 | 0.259
COC(=O)c1c(CC[C@@H](CO)NC(=O)N[C@@H](C)Cn2cc(C3(O)CCCC3)nn2)oc(C(C)=O)c1C(=O)OC | -0.36 | 0.715 | -0.154 | 0.143 | 0.263 | 0.974 | 1.02 | 0.533 (inactive) | 0.517 | 0.0002
COCCOC(=O)N1C(=O)[C@@]2(c3cc(C#CC4(O)CCCCCC4)ccc31)[C@H](C(=O)N1CCN(c3ncccn3)CC1)[C@H]1C(=O)O[C@H](c3ccccc3)[C@H](c3ccccc3)N1[C@@H]2c1ccc(O)cc1 | -0.238 | 0.413 | 0.0228 | 0.806 | 0.372 | 0.438 | 1.22 | -0.617 (inactive) | -0.123 | -0.0618
COC(=O)[C@]1(Cc2ccccc2N=[N+]=[N-])N=C(c2ccc(OCCCO)cc2)O[C@@H]1c1ccccc1 | 1.3 | 0.517 | 0.0132 | -0.152 | -0.0515 | 0.358 | 0.929 | -0.237 (inactive) | 0.182 | 0.0291
O=C(Nc1cc(Br)ccc1C(=O)NCc1cccc(O)c1)c1ccccc1 | -0.0036 | 0.296 | -0.0144 | 0.478 | 0.708 | 1.95 | 1.15 | -1.07 (inactive) | 0.395 | -0.318
